High-throughput results: PubChem, SRMLSC
PMK inhibit: blocks S. pneumoniae phosphomevalonate kinase | purified PMK, PK/LDH-coupled NADH absorbance 340 nm | inhibition, % at 10 µM | 65,000 compounds, 0.49% hits;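 active = top-ranked compounds by inhibition in the single 10 µM screen, taking a fixed number of the strongest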;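 also: 0% = full reaction with DMSO carrier and 100% = background rate without enzyme reaction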
Spn MK inh: blocks S. pneumoniae mevalonate kinase; purified MK, PK/LDH-coupled NADH absorbance 340 nm; inhibition, % at 10 µM; 65,000 compounds, 0.48% hits;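 active = ranked among the strongest by inhibition in the single 10 µM screen, a fixed top-ranked set picked for dose follow-up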
DPM-DC inhibit: inhibitors of Streptococcus pneumoniae diphosphomevalonate decarboxylase; purified DPM-DC, PK/LDH coupled NADH fluorescence; calls only at 10 µM; 65,000 compounds, 0.49% hits; AID 556;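 active = the 320 compounds with the highest percent inhibition in the single-dose primary screen, excluding strongly autofluorescent ones, cut at about 32% in these data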;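 also: kinetic rate of NADH fluorescence loss reporting ADP formed by the decarboxylase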
NADH enzymes: inhibition of NAD/NADH coupling enzymes, library profiling | coupled PK/LDH NADH assays, four targets | IC50, µM (series often up to 10 µM), inactives show at the highest dose inhibition | 65,000 compounds, 0.02% hits | AID 774;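 active = single-dose screening hits from any of four coupled enzyme assays that gave an IC50 when retested across doses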;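 also: the DPM-DC format reads NADH fluorescence rather than 340 nm absorbance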
Autofluor 339: intrinsic fluorescence of library compounds, ex339/em460 – biochemical, MLSMR library, data from DPM-DC assay, artefact control, profiling panel. compound autofluorescence, ex339/em460 nm, NADH buffer; hits give high values; 1 = no-compound wells, NADH background. fluorescence fold increase at 10 µM. 65,000 compounds, 5.5% hits. AID 709;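 active = at 10 µM, mean starting fluorescence two-fold or more over control wells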;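 also: signal is the first read of a kinetic run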
A340 absorber: compound absorbs light at 340 nm. fold change at 10 µM. compound absorbance at 340 nm, fold over control. 65,000 tested, under 10 active;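 active = at 10 µM dose, initial 340 nm absorbance at least 2 fold that of control wells; inactive = change under 2 fold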;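 also: initial absorbance extrapolated from kinetic A340 decline of NADH oxidation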
* hit, by the source's call; i = inactive; nt = no result shown; + = active, no number. Rows were chosen to be rich in hits. Some 6.8% of all compounds tested hit in one or more screens of this group.

SMILES	PMK inhibit	Spn MK inh	DPM-DC inhibit	NADH enzymes	Autofluor 339	A340 absorber
Cn1c2ccccc2c2ncn(CCCN3CCOCC3)c(=O)c21	8.0	1.0	i	6.0%	2.39*	1.01
O=C1C(Cl)=C(NCC2CCCO2)C(=O)N1Cc1ccccc1 (centres undefined)	13.0	7.0	+	22.0%	0.57	1.01
Cc1ccc(OCCCN(C)C)c(Br)c1	13.0	45.0*	i	19.0%	1.1	1.05
Cc1[nH]nc2c1C(c1cccc(O)c1)C1=C(CC(C)(C)CC1=O)N2 (centres undefined)	9.0	1.0	nt	5.0%	4.99*	1.09
COc1ccc(Br)cc1CNC(=O)C1CCN(S(=O)(=O)N2CCCC2)CC1	30.0*	5.0	i	12.0%	1.07	1.01
Cc1cccc(S(=O)(=O)C(C#N)c2nc3ccccc3nc2N2CCCC2)c1 (centres undefined)	12.0	0.0	nt	6.0%	3.89*	1.09
O=C(Nc1ccc(Cl)cc1)c1cc2nc(-c3ccco3)cc(C(F)(F)F)n2n1	5.0	8.0	i	9.0%	2.55*	1.05
Cc1cc2n(n1)C(c1ccc3c(c1)OCO3)Nc1c(C)cccc1-2 (centres undefined)	7.0	12.0	i	9.0%	2.21*	0.98
CC(C)C(OC(=O)c1cccs1)C(=O)NCc1cccs1 (centres undefined)	7.0	7.0	i	5.0%	0.97	1.01
CCOC(=O)c1cc2c(=O)n3ccccc3nc2n(Cc2ccc(Cl)cc2)c1=N	6.0	1.0	i	3.0%	2.26*	1.04
COc1ccccc1Oc1coc2cc(OC(=O)N3CCOCC3)ccc2c1=O	6.0	5.0	i	4.0%	1.12	1.03
CCN(CC)Cc1c(O)ccc2c(-c3ccccc3)cc(=O)oc12	10.0	7.0	nt	9.0%	2.09*	1.09
COCCNC(=O)c1c[nH]c2ccc(S(=O)(=O)N3CCC4(CC3)OCCO4)cc2c1=O	19.0	0.0	nt	10.0%	2.12*	1.08
COc1ccc(-c2cc(C(F)(F)F)nc(NC3CCCC3)n2)cc1OC	0.0	6.0	i	2.0%	1.56	1.09
CCc1ccc(CCC(=O)Nc2nnc(CC)s2)o1	0.0	11.0	i	4.0%	1.09	1.06
COc1ccc(-c2cc(=O)oc3c(C)c(O)c(CN(C)C)cc23)cc1	5.0	8.0	i	12.0%	2.39*	1.15
CCCCC(=O)Nc1ccccc1C#N	10.0	13.0	i	9.0%	1.06	1.02
O=C(O)CCc1nn2cc(-c3ccccc3)nc2[nH]c1=O	4.0	3.0	nt	4.0%	2.35*	1.07
CCn1c(CCC(=O)Nc2nc3c(s2)CCCC3)nc2cc(S(=O)(=O)N(C)C)ccc21	11.0	0.0	i	2.0%	1.04	0.99
O=C(CSc1ccc2nnc(-c3cccnc3)n2n1)NCC1CCCO1 (centres undefined)	0.0	5.0	i	7.0%	1.85	1.05
Cc1ccc(CNC(=O)c2cc3c(=O)n4ccccc4nc3n(Cc3ccco3)c2=N)cc1	6.0	8.0	nt	7.0%	2.33*	1.01
CC(=O)Nc1nn(C)c2nc3cc(C)ccc3cc12	3.0	11.0	i	9.0%	1.99	1.07
Cc1ccc(-c2cc(C(=O)N3CCN(c4ncccn4)CC3)c3ccccc3n2)cc1	17.0	0.0	i	6.0%	1.3	1.05
CCS(=O)(=O)N1CCC(C(=O)NCC2CCCO2)CC1 (centres undefined)	25.0*	0.0	i	8.0%	1.06	1
Cc1ccc(S(=O)(=O)N2CCOCC2)cc1C(=O)N1CCOCC1	4.0	2.0	i	6.0%	1.04	1.01
SMILES	PMK inhibit	Spn MK inh	DPM-DC inhibit	NADH enzymes	Autofluor 339	A340 absorber
Cn1nc(CC(=O)Nc2ccc3c(c2)CCC3)c2ccccc2c1=O	7.0	4.0	i	4.0%	1.09	1
COC(=O)c1ccc(CNC(=O)COc2ccccc2Br)o1	6.0	8.0	i	3.0%	1.07	1
CC(C)OC(=O)Cn1cnc2ccc(Br)cc2c1=O	14.0	9.0	i	8.0%	1.11	1.01
CCCCc1c(C)c2ccc(OCC(C)=O)cc2oc1=O	4.0	0.0	nt	2.0%	2.34*	1.07
Cc1ccc2nc(Nc3nc(=O)c4ccccc4n3C)nc(C)c2c1	4.0	10.0	i	5.0%	1.19	1.03
CCOC(=O)c1ccc(CNC(=O)Cn2nnc(-c3ccc(C)cc3)n2)o1	10.0	0.0	i	3.0%	1.04	1.04
COc1ccc(C(=S)N2CCCC2)cc1C	7.0	6.0	i	5.0%	1.05	1.01
c1ccc2c(c1)Cc1cc(CN3CCOCC3)ccc1-2	12.0	9.0	i	3.0%	1.03	0.99
CCOC(=O)c1cnc(SC2CCc3ccccc3C2=O)nc1N (centres undefined)	7.0	15.0	i	7.0%	1.13	1.02
COC(=O)c1[nH]c2ccccc2c1NC(=O)CN1CCN(Cc2ccc3c(c2)OCO3)CC1	6.0	13.0	i	9.0%	1.61	1.01
COc1ccc(C(=O)NCCn2ccc3ccccc32)cc1	9.0	9.0	i	3.0%	1.03	0.99
CCC(=O)Nc1cc(NC(=O)CSc2nnc(C(C)C)n2CC)ccc1C	15.0	9.0	i	8.0%	1.1	0.98
Cn1c(NCCO)nc2c(c1=O)C1(CCCCC1)Cc1ccccc1-2	0.0	0.0	nt	0.0%	2.21*	1.06
COc1ccc(-c2cc(C(F)(F)F)nc(SCCC(=O)Nc3cc(C)on3)n2)cc1	8.0	13.0	+	21.0%	1.82	1.04
CCOc1ccccc1NC(=O)CCSc1nc2n[nH]c(C)c2c(=N)n1-c1ccccc1Cl	21.0	8.0	i	13.0%	1.31	1.01
COc1ccc(Cn2nnnc2C(c2ccccn2)N2CCN(c3cc(Cl)ccc3C)CC2)cc1 (centres undefined)	28.0*	4.0	i	3.0%	1.01	1
O=C(Cc1cn2ccsc2n1)OCc1ccccc1	13.0	8.0	i	7.0%	1.01	0.98
COc1ccc2[nH]c(=O)c(CN(C(C)=O)c3cccc(C)c3)cc2c1	7.0	0.0	i	5.0%	3.17*	1.07
O=C(c1cc(-c2ccccc2)nc2ccccc12)N1CCOCC1	6.0	2.0	i	3.0%	1.12	1.04
CCOC(=O)C1CCCN(Cc2ccc(O)c(OC)c2)C1 (centres undefined)	0.0	30.0	i	10.0%	1.1	1.05
Cn1cc(C(=O)NCCN2CCN(c3cccc(Cl)c3)CC2)c2c3ccccc3n(C)c2c1=O	5.0	0.0	i	2.0%	2*	1.08
O=C(NC1CCCC1)c1ccc2nc[nH]c2c1	11.0	11.0	i	4.0%	1.08	1.01
COc1cccc2sc(=NC(=O)c3ccc(S(=O)(=O)N4CCOCC4)cc3)n(C)c12	14.0	0.0	i	15.0%	3.07*	1.02
O=c1[nH]c(-c2ccccc2O)nc2c1CCCC2	0.0	3.0	i	7.0%	3.33*	1.11
COc1ccc(N2CCN(c3ccc(N)cc3C#N)CC2)cc1	15.0	3.0	i	6.0%	1.46	1.01
Cc1ccccc1Cn1cc(NC(=O)c2cc3nc(-c4ccco4)cc(C(F)(F)F)n3n2)cn1	14.0	13.0	+	23.0%	3.03*	1.05
